Compound activity as filed in PubChem.
Sm TGR block: blocks Schistosoma mansoni thioredoxin glutathione reductase; AID 485364; purified TGR, DTNB reduction, TNB absorbance 405 nm; 360,000 compounds, 3% hits; Potency, µM (titrated, usually from 114 µM), for the others: at the highest dose activity change, negative = inhibition, hits mostly inhibitors; also: nearly all actives have a fitted effect of over 60% in size
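First, TGR (20 nM dispensed) and NADPH were mixed with compound. Second, a 15 min room-temperature incubation followed. Third, further NADPH and then DTNB were added to start the reaction. Finally, TNB absorbance was monitored kinetically.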
AmpC inh no detg: blocks E. coli AmpC beta-lactamase in detergent-free assay | 330,000 compounds, 0.52% hits | AID 485341 | P00811 | AmpC nitrocefin hydrolysis, absorbance 480 nm, 0.0001% Triton | Potency, µM (titrated, usually from 57.1 µM), for inactives: at the top dose activity change, negative = inhibition, usual class: inhibitors;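 also: plate controls were no compound for no effect and no enzyme for full effect; nearly all actives have a fitted effect of over 20% in size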
Target sequence (P00811 whole entry, looked up): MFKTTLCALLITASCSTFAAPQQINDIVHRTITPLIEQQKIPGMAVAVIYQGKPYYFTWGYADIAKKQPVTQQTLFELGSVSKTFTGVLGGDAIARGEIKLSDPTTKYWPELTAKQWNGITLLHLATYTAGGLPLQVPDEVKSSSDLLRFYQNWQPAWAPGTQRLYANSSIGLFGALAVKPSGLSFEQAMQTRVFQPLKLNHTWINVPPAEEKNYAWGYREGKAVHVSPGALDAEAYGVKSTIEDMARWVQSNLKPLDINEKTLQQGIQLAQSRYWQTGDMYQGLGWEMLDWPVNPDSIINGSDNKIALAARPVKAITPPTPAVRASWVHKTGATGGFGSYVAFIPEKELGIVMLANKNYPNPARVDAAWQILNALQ
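AmpC (5.3 nM in the dispensed reagent) in 20 mM phosphate pH 7.0 with 0.01% (detergent screen) or 0.0001% Triton X-100 was preincubated with compounds for 15 min at room temperature. Nitrocefin was then added from an 800 uM solution, and hydrolysis was followed at 480 nm.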
Giardia FBPA inh: inhibitors of Giardia lamblia fructose-1,6-bisphosphate aldolase; A8B2U2; purified Giardia FBPA; Potency, µM (top dose mostly 59.6 µM), for the others: at the top dose activity, negative = inhibition, hits mostly inhibitors; 290,000 compounds, 0.71% hits; also: nearly all actives have a fitted effect of over 55% in size
Target sequence (A8B2U2 whole entry, looked up): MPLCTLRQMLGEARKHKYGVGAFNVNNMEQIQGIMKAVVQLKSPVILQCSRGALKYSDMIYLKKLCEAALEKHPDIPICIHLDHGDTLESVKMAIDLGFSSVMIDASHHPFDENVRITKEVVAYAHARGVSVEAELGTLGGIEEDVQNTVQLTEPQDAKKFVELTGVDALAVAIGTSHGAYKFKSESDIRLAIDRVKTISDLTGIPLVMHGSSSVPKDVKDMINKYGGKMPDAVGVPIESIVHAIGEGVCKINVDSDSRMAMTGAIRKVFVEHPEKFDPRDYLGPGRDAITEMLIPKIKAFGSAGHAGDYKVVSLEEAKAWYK
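Giardia FBPA (40 nM reagent) was preincubated 10 min at RT with compound (up to 57.5 uM final), then substrate plus GAPDH/TPI/NAD/arsenate coupling system with diaphorase/resazurin was added; resorufin fluorescence (525/598 nm) was read after 20 min.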
AmpC detergent: AmpC beta-lactamase inhibition with detergent present. Potency, µM (titrated, usually from 114 µM), for inactives: at the top dose activity change, negative = inhibition, usual class: inhibitors. AmpC hydrolysis of nitrocefin, absorbance 480 nm, 0.01% Triton. AID 485294. 370,000 compounds, 0.041% hits;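 also: 0% = no-compound wells and -100% = no-enzyme wells; nearly all actives have a fitted effect of over 25% in size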
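20 mM phosphate pH 7.0 + 0.01% (detergent screen) or 0.0001% Triton X-100; 5.3 nM AmpC reagent; cpd preinc 15 min RT; nitrocefin (800 uM stock) to start; A480 q20 s × 4 min; Activity was normalised to no-enzyme and no-compound control wells.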
RE007 growth inh: less growth of the S. pombe RE007 Vpr strain. 360,000 compounds, 0.21% hits. Potency, µM (doses to about 92.2 µM), inactives show top-dose activity change, negative = less growth, hits mostly inhibitors. AID 651644. S. pombe RE007 Vpr strain, BacTiter-Glo ATP luminescence, 24 h; active = well fitted falling curve with a large enough effect; inconclusive = small, poorly fitted or top-dose-only effect; inactive = no such curve, though single readings can be large or run the other way; also: nearly all actives have a fitted effect of over 50% in size
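Fission yeast RE007 carrying one integrated HIV-1 vpr copy, seeded at OD 0.01 in PMG+AL medium with 23 nL pinned compound. Grown 24 h at 30 degrees; viability read by BacTiter-Glo luminescence after 5 min.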
* marks the source's active call; other numbers are inactive results; [ ] = dose if it differs, or a comment. Hits are enriched below; roughly 3.4% of the tested compounds scored in any of these assays. Unless noted, calls follow the shape of the dose curve; as a rule, active = well fitted curve in the direction sought with a large enough effect; inconclusive = small, poorly fitted or top-dose-only effect, or another doubt; inactive = no such curve, though single readings can be large; an effect the other way counts as inactive or inconclusive. Unless noted, % is scaled to controls: 0 for no effect and ±100 for the full control effect; potency is read from the fitted curve at half-maximal effect.

How did Cc1ccc(C(=O)c2ccc(C)cc2)cc1 do in these assays?
Sm TGR block: 4.1%; AmpC inh no detg: -14.7%; Giardia FBPA inh: 1.0%; AmpC detergent: -4.7%; RE007 growth inh: -3.7%

How did Clc1ccc(CSc2nnc(-c3ccccn3)n2Cc2ccco2)cc1Cl do in these assays?
RE007 growth inh: 5.0%

How did COC(=O)CCC(=O)OC1(C)C(=O)C2=CN(C(CO)CO)C(c3ccc(OC)cc3)=CC2=C(Br)C1=O (stereo not given) do in these assays?
Sm TGR block: inconclusive; AmpC inh no detg: 62.7%; Giardia FBPA inh: 0.629µM*; AmpC detergent: -0.6%

Results for Cc1c(C(=O)N/N=C/c2ccc(-c3ccccc3[N+](=O)[O-])o2)sc(N)c1C#N ?
Sm TGR block: -12.8%; AmpC inh no detg: -35.8%; Giardia FBPA inh: inconclusive; AmpC detergent: -2.1%; RE007 growth inh: -9.4%

Results for Cc1ccc(C2/C(=C(/O)c3cnn(-c4ccccc4)c3C)C(=O)C(=O)N2CCN2CCOCC2)o1 (stereo not given) ?
Sm TGR block: 22.4µM*; AmpC inh no detg: 27.1%; Giardia FBPA inh: -26.3%; AmpC detergent: 6.2%; RE007 growth inh: -0.6%

What do the screens show for `COc1ccccc1CNC(=O)C(=O)NCC1OCCN1S(=O)(=O)c1ccccc1` (stereo not given)?
Sm TGR block: -7.9%; AmpC inh no detg: -3.7%; Giardia FBPA inh: -10.3%; AmpC detergent: -2.1%; RE007 growth inh: -20.4%

How did O=C1CC(=O)Nc2cc(S(=O)(=O)NCc3cccs3)ccc2N1 do in these assays?
Sm TGR block: -20.6%; AmpC inh no detg: -18.1%; AmpC detergent: -1.2%; RE007 growth inh: -10.6%

How did c1ccc(CNc2ncnc3ccc(-c4ccoc4)cc23)cc1 do in these assays?
Giardia FBPA inh: 0.8%

What do the screens show for `CC[C@@H]1[C@H]2CCCC(=O)N3CC[C@@H](C[C@@H]1OC(=O)NCc1ccccc1)[C@@H]23`?
Sm TGR block: 35.5µM*; AmpC inh no detg: 33.8%; Giardia FBPA inh: 21.7%; AmpC detergent: inconclusive; RE007 growth inh: 4.6%

What do the screens show for `Cc1ccc(NC(=O)c2cc(-c3ccco3)nc3ccccc23)cc1S(=O)(=O)N1CCOCC1`?
Sm TGR block: 44.7µM*; AmpC inh no detg: -12.6%; Giardia FBPA inh: -12.9%; AmpC detergent: -0.8%; RE007 growth inh: -11.9%

How did CCN(CC)c1ccc(NC(=O)c2ccco2)cc1 do in these assays?
Sm TGR block: -14.1%; AmpC inh no detg: -16.4%; Giardia FBPA inh: -6.4%; AmpC detergent: inconclusive; RE007 growth inh: -8.5%

What do the screens show for `Cc1nnc(NC(=O)CSc2nc3[nH]ncc3c(=O)[nH]2)s1`?
Sm TGR block: 44.7µM*; AmpC inh no detg: -10.9%; Giardia FBPA inh: -4.7%; AmpC detergent: 2.5%; RE007 growth inh: -11.2%

Results for Cc1ccc(N2C(=O)[C@@H]3[C@H](C2=O)C2c4ccccc4C=CN2[C@@H]3C(=O)c2ccco2)cc1 (stereo not given in full) ?
Sm TGR block: 28.2µM*; AmpC inh no detg: -9.5%; Giardia FBPA inh: inconclusive; AmpC detergent: -2.5%; RE007 growth inh: -23.3%

How did O=S(=O)(NCc1cc(-c2ccccc2Cl)no1)c1ccc(Cl)cc1 do in these assays?
Sm TGR block: 15.4%; AmpC inh no detg: -39.3%; Giardia FBPA inh: 0.5%; AmpC detergent: -11.2%; RE007 growth inh: 31.6µM*

How did COc1ccc(Cc2nc(-c3ccc(-n4cccc4)cc3)no2)cc1OC do in these assays?
Sm TGR block: -2.0%; AmpC inh no detg: 8.91µM*; Giardia FBPA inh: -5.5%; AmpC detergent: -0.5%; RE007 growth inh: -4.5%

Results for CCOc1ccc(Cl)cc1S(=O)(=O)NCc1ccccn1 ?
Sm TGR block: 1.3%; AmpC inh no detg: -0.6%; Giardia FBPA inh: -0.2%; AmpC detergent: 0.1%; RE007 growth inh: -4.6%

How did COc1ccc(Cn2nnnc2C(c2cc3ccc(OC)cc3[nH]c2=O)N2CCC(C)CC2)cc1 (stereo not given) do in these assays?
Sm TGR block: 28.2µM*; AmpC inh no detg: 0.0%; Giardia FBPA inh: inconclusive; AmpC detergent: 0.1%; RE007 growth inh: -7.0%

What do the screens show for `CCN=C(N/N=C/c1ccc([N+](=O)[O-])cc1)SC`?
Sm TGR block: 44.7µM*; AmpC inh no detg: -26.2%; Giardia FBPA inh: -23.8%; AmpC detergent: -13.0%; RE007 growth inh: -15.1%

Results for CC(C)c1ccc(OCC(=O)NC2=NCCS2)cc1 ?
Sm TGR block: 5.3%; AmpC inh no detg: 1.4%; Giardia FBPA inh: 0.7%; AmpC detergent: 3.4%; RE007 growth inh: -6.5%

What do the screens show for `CC(O)C1C=CC=CC(=O)OC2CC3OC4C5OC5(C)CCC4(COC(=O)C4OC4(C)C(O)CO1)C2(C)C31CO1` (stereo not given)?
RE007 growth inh: 0.0%

What do the screens show for `CSc1cccc(NC(=O)Cn2nnc(C(=O)NCCc3ccccc3)c2N)c1`?
Sm TGR block: 1.8%; AmpC detergent: 0.8%

Results for O=C(/C=C/c1ccco1)NCC1COc2ccccc2O1 (stereo not given) ?
Sm TGR block: 0.891µM*; AmpC inh no detg: 1.7%; Giardia FBPA inh: 15.1%; AmpC detergent: 0.5%; RE007 growth inh: -15.4%

How did COc1cc(/C=C/C(=O)O)ccc1O do in these assays?
Giardia FBPA inh: 4.0%; RE007 growth inh: 9.9%

Results for CC(=O)C1=C(O)C(=O)N(CCCN2CCOCC2)C1c1ccccc1[N+](=O)[O-] (stereo not given) ?
Sm TGR block: 44.7µM*; AmpC inh no detg: -22.1%; Giardia FBPA inh: inconclusive; AmpC detergent: -5.8%; RE007 growth inh: -12.8%

How did COc1ccc(-c2cc(CNS(=O)(=O)c3ccc(NC(C)=O)cc3)on2)cc1 do in these assays?
Sm TGR block: 5.4%; AmpC inh no detg: -20.0%; AmpC detergent: inconclusive; RE007 growth inh: -10.8%

Results for O=C1CSC(=S)N1/N=C/c1ccc2c(c1)OCCO2 ?
Sm TGR block: 7.08µM*; AmpC inh no detg: -28.4%; Giardia FBPA inh: -6.8%; AmpC detergent: -15.0%; RE007 growth inh: 5.0%
